Consider one molecule from the supplement of paper PMC8728848.

This excerpt belongs to a sample that is enriched for the strongest signals.

Holding throughout (assay): glycan array binding signal (z-score within array); higher = stronger binding
What all share (details): glycan notation: IUPAC condensed, linker removed

Assay [1] deals with Fuc(a1-2)Gal(b1-3)GlcNAc(b1-3)Gal(b1-4)Glc. The procedure, abridged:
(§1)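 Glycan array binding is given as a within-array Z-score, which can be read as non-binding when negative. The arrays, 3228 of them, came from the Consortium for Functional Glycomics database and were retained only where the protein sequence was available. Z-scores were averaged across arrays of the same protein sequence at different concentrations or buffers and across linkers.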

Assay [2] addresses Fuc(a1-2)Gal(b1-4)GlcNAc(b1-2)Man(a1-6)[Gal(b1-4)GlcNAc(b1-2)Man(a1-3)]Man(b1-4)GlcNAc(b1-4)GlcNAc. The procedure, abridged: as §1
The target in assay [3] is Fuc(a1-2)Gal(b1-4)GlcNAc(b1-3)Gal(b1-4)GlcNAc(b1-3)Gal(b1-4)GlcNAc. The procedure, abridged: as §1
Assay [4] addresses Fuc(a1-2)Gal(b1-4)GlcNAc6S. The procedure, abridged:
as §1

The target in assay [5] is Fuc(a1-2)Gal6S(b1-4)GlcNAc. The gist of the method:
as §1

The target in assay [6] is Fuc(a1-3)[Gal(b1-4)]GlcNAc. The procedure, abridged: as §1
In the next assay the target is Gal(a1-3)Gal(b1-4)Glc. The procedure, abridged:
as §1

The target in the next assay is Gal(b1-3)GalNAc. The procedure, abridged:
as §1

The target in assay [7] is Gal(b1-3)GlcNAc(b1-3)Gal(b1-4)Glc. The gist of the method: as §1
The target of assay [8] is Gal(b1-4)GlcNAc(b1-3)Gal(b1-4)Glc. The procedure, abridged:
as §1

A further assay deals with GlcA(b1-3)Gal. The procedure, abridged: as §1
Assay [9] has as its target GlcNAc(b1-3)[GlcNAc(b1-6)]Gal(b1-4)GlcNAc. The procedure, abridged:
as §1

The target of assay [10] is GlcNAc(b1-4)GlcNAc(b1-4)GlcNAc(b1-4)GlcNAc(b1-4)GlcNAc(b1-4)GlcNAc. The procedure, abridged:
as §1

In assay [11] the target is Man(a1-2)Man(a1-2)Man(a1-3)Man. The procedure, abridged:
as §1

The target of a further assay is Man(a1-3)[Man(a1-6)]Man. The gist of the method:
as §1

A further assay deals with Man(b1-4)GlcNAc. The procedure, abridged:
as §1

Assay [12] has as its target Neu5Ac(a2-3)Gal(b1-4)[Fuc(a1-3)]GlcNAc(b1-6)[Gal(b1-3)]GalNAc. The procedure, abridged: as §1
Assay [13] addresses Neu5Ac(a2-6)Gal(b1-4)GlcNAc(b1-2)Man(a1-6)[GlcNAc(b1-2)Man(a1-3)]Man(b1-4)GlcNAc(b1-4)GlcNAc. The gist of the method:
as §1

B1: TbCVNHOa (Tuber borchii), Q5MK11 (protein)
chain: MSYADSSRNAVLTNGGRTLRAECRNADGNWVTSELDLDTCIGNPNGFLGWGMQNFSHSSEDIKLEEGGRKLTCRPKTVDGGFRERQGIDLNRIQNVNGRLVFQ
On to B1, for which the “glycan array binding signal (z-score)” value is 1.94 in assay [1]; -0.642 in assay [2]; -0.116 in assay [3]; 0.067 in assay [4]; 0.327 in assay [5]; -0.024 in assay [6]. The “glycan array binding signal (z-score)” value is 1.45 with Gal(a1-3)Gal(b1-4)Glc; -0.24 with Gal(b1-3)GalNAc; 2.76 in assay [7]; 1.38 in [8]; -0.018 in the assay with GlcA(b1-3)Gal; 0.219 in assay [9]. The “glycan array binding signal (z-score)” value in assay [10] was -0.762; in [11], 5.14; with Man(a1-3)[Man(a1-6)]Man, -0.273; with Man(b1-4)GlcNAc, -0.533; in assay [12], 0.487; in [13] it was -0.034.
